# Results filed as inconclusive are left out. The source made the active and inactive calls. How the source made its calls, unless noted: active means hit-call score of the fitted dose curve at least 0.9, where 1 is the maximum; inconclusive means response in the unintended direction; inactive means score below 0.9.
# Legend:
# [1] = read-out: sulfotransferase 2A1 (SULT2A1), SULT2A1 (gene 6822); assay: LTEA_HepaRG_SULT2A1: Life Technologies and Expression Analysis (LTEA) Assay for sulfotransferase 2A1 (SULT2A1) using HepaRG (AID 2283531; active means hit-call score of the fitted dose curve at least 0.9, where 1 is the maximum; inactive means score below 0.9); conditions: mRNA level, 48 h; actives raise or lower the signal
# Summary of the method: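 Gene-expression endpoint in a human liver cell line: SULT2A1 mRNA change after 48 h chemical treatment, curves fitted in both directions relative to 0.5% DMSO vehicle. Concentrations spanned eight half-log steps from 100 uM.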
# [2] = read-out: Transforming Growth Factor (TGFA), TGFA (gene 7039); assay: LTEA_HepaRG_TGFA: Life Technologies and Expression Analysis (LTEA) Assay for Transforming Growth Factor (TGFA) using HepaRG (AID 2283532; active means hit-call score of the fitted dose curve at least 0.9, where 1 is the maximum; inactive means score below 0.9); conditions: mRNA level, 48 h; actives raise or lower the signal
# Summary of the method: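 HepaRG (human liver line), 48 h exposure, 8 conc. half-log down from 100 uM, 0.5% DMSO vehicle, duplicates; serum-free induction medium. TGFA mRNA by TaqMan qRT-PCR, ACTB/GAPDH/POLR2A normalization; gain/loss fit vs DMSO.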
# [3] = read-out: Transforming Growth Factor (TGFB1), TGFB1 (gene 7040); assay: LTEA_HepaRG_TGFB1: Life Technologies and Expression Analysis (LTEA) Assay for Transforming Growth Factor (TGFB1) Transporter using HepaRG (AID 2283533; active means hit-call score of the fitted dose curve at least 0.9, where 1 is the maximum; inactive means score below 0.9); conditions: mRNA level, 48 h; actives raise or lower the signal
# Summary of the method: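 Eight-point concentration-response (max 100 uM, half-log) in HepaRG under serum-free induction conditions, 48 h. TGFB1 mRNA by qRT-PCR, housekeeping-normalized.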
# TIMP1, TIMP1 (gene 7076) = assay: LTEA_HepaRG_TIMP1: Life Technologies and Expression Analysis (LTEA) Assay for TIMP1 using HepaRG (AID 2283534; active means hit-call score of the fitted dose curve at least 0.9, where 1 is the maximum; inactive means score below 0.9;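 further: TaqMan qRT-PCR signal normalized to ACTB GAPDH and POLR2A housekeeping genes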); conditions: mRNA level, 48 h; actives raise or lower the signal
# Summary of the method: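 TIMP1 induction or repression in HepaRG cells after 48 h chemical exposure (eight concentrations, highest 100 uM), assessed by normalized qRT-PCR with bidirectional fitting to DMSO controls.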
# [4] = read-out: Thyroid Hormone Responsive (THRSP), THRSP (gene 7069); assay: LTEA_HepaRG_THRSP: Life Technologies and Expression Analysis (LTEA) Assay for Thyroid Hormone Responsive (THRSP) using HepaRG (AID 2283536; active means hit-call score of the fitted dose curve at least 0.9, where 1 is the maximum; inactive means score below 0.9); conditions: mRNA level, 48 h; actives raise or lower the signal
# Summary of the method: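 mRNA induction or loss relative to 0.5% DMSO vehicle was fitted bidirectionally across an eight-point curve whose highest exposure was 100 uM. Human HepaRG liver cells received chemicals in duplicate over 48 h before RNA extraction.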
# [5] = read-out: Cellular tumor antigen p53 (Homo sapiens) (UniProt P04637); assay: LTEA_HepaRG_TP53: Life Technologies and Expression Analysis (LTEA) Assay for Tumor Protein P53 (TP53) using HepaRG (AID 2283537; active means hit-call score of the fitted dose curve at least 0.9, where 1 is the maximum; inactive means score below 0.9); conditions: mRNA level, 48 h; actives raise or lower the signal
# Summary of the method: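 Differentiated HepaRG cells in serum-free induction medium exposed 48 h in duplicate to 8 half-log concentrations, top 100 uM, 0.5% DMSO. TP53 mRNA by TaqMan qRT-PCR (Fluidigm), normalized to ACTB, GAPDH, POLR2A; fitted bidirectionally versus DMSO.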
# [6] = read-out: UDP glucuronosyltransferase (UGT1A1), UGT1A1 (gene 54658); assay: LTEA_HepaRG_UGT1A1: Life Technologies and Expression Analysis (LTEA) Assay for UDP glucuronosyltransferase (UGT1A1) using HepaRG (AID 2283538; active means hit-call score of the fitted dose curve at least 0.9, where 1 is the maximum; inactive means score below 0.9); conditions: mRNA level, 48 h; actives raise or lower the signal
# Summary of the method: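 Differentiated human HepaRG cells in serum-free induction medium were exposed in duplicate for 48 h to eight half-log concentrations up to 100 uM in 0.5% DMSO. UGT1A1 mRNA was quantified by TaqMan qRT-PCR, normalized to ACTB, GAPDH and POLR2A, and fitted bidirectionally against DMSO.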
# [7] = read-out: UDP glucuronosyltransferase (UGT1A6), UGT1A6 (gene 54578); assay: LTEA_HepaRG_UGT1A6: Life Technologies and Expression Analysis (LTEA) Assay for UDP glucuronosyltransferase (UGT1A6) using HepaRG (AID 2283539; active means hit-call score of the fitted dose curve at least 0.9, where 1 is the maximum; inactive means score below 0.9); conditions: mRNA level, 48 h; actives raise or lower the signal
# Summary of the method: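 Measures mRNA change in HepaRG hepatic cells exposed 48 h to chemicals (eight-point, maximum 100 uM, 0.5% DMSO vehicle) in serum-free induction medium. Expression normalized to endogenous controls; DMSO served as negative control and baseline.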
# [8] = read-out: X-box binding protein 1 (XBP1), XBP1 (gene 7494); assay: LTEA_HepaRG_XBP1: Life Technologies and Expression Analysis (LTEA) Assay for X-box binding protein 1 (XBP1) using HepaRG (AID 2283540; active means hit-call score of the fitted dose curve at least 0.9, where 1 is the maximum; inactive means score below 0.9); conditions: mRNA level, 48 h; actives raise or lower the signal
# Summary of the method: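 Eight concentrations (half-log, highest 100 uM, 0.5% DMSO) tested in duplicate on HepaRG cells over 48 h in serum-free induction medium; qRT-PCR of XBP1 normalised to ACTB, GAPDH, POLR2A.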
# [9] = LTEA_HepaRG_LDH_cytotoxicity: Cytotoxicity Assessment in the Life Technologies and Expression Analysis (LTEA) Assay (AID 2283563)
# Summary of the method: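 Spent-medium LDH after 48 h chemical exposure of HepaRG cells in serum-free induction medium; eight concentrations, half-log dilutions from 100 uM, duplicate wells, fitted upward relative to 0.5% DMSO.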
# [10] = ATG_XTT_Cytotoxicity: Cytotoxicity Assessment in the Attagene TRANS-FACTORIAL HepG2 Assay (AID 2283584)
# Summary of the method: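 24 h chemical exposure of reporter-transfected HepG2; XTT signal loss vs DMSO indicates cytotoxicity.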
# [11] = TOX21_p53_BLA_p2_viability: Viability Assessment in the Tox21 HCT-116 p53 Agonism Beta-lactamase Assay, Phase 2 (AID 2283591);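 further: compound exposure lasted 16 h at 37 °C; actives lower the ATP signal meaning cytotoxicity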
# Summary of the method: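 Cytotoxicity readout: CellTiter-Glo ATP luminescence, 30 min at room temperature, after the beta-lactamase read. Cells were HCT116 exposed 16 h at 37C to compounds pin-transferred at 217-fold dilution from DMSO stocks.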
# [12] = target: Cellular tumor antigen p53 (Homo sapiens) (UniProt P04637); assay: TOX21_p53_BLA_p2_ratio: Tox21 HCT-116 p53 Agonism Beta-lactamase Assay, Ratio, Phase 2 (AID 2283592)
# Cellular tumor antigen p53 (Homo sapiens), sequence (P04637 whole entry, looked up): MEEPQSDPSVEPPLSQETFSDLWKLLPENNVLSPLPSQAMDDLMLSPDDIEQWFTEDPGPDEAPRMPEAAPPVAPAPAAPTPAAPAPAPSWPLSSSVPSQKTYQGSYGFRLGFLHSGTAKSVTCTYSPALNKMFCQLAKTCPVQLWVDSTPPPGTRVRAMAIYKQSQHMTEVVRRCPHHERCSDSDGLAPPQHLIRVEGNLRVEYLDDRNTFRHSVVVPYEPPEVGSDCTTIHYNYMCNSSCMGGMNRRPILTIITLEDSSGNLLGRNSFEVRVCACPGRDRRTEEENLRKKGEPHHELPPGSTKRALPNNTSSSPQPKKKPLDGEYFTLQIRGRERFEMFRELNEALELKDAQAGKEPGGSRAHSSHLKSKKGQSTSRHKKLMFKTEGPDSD
# Summary of the method: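 Human colon HCT116 cells with an inducible p53 beta-lactamase reporter are exposed to test chemicals for 16 h at 37C. Reporter induction is read as the 460/530 nm emission ratio after CCF4-AM loading, normalized to DMSO.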
# [13] = TOX21_p53_BLA_p3_viability: Viability Assessment in the Tox21 HCT-116 p53 Agonism Beta-lactamase Assay, Phase 3 (AID 2283593);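 further: cells exposed to compound for 16 h before reading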
# Summary of the method: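 Cellular ATP was quantified by CellTiter-Glo luminescence, read after 30 min at room temperature. Beforehand, HCT116 cells (4000/well) received compound 5 h post-seeding, 217-fold diluted from DMSO, then incubated 16 h at 37C.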
# [14] = target: Cellular tumor antigen p53 (Homo sapiens) (UniProt P04637); assay: TOX21_p53_BLA_p3_ratio: Tox21 HCT-116 p53 Agonism Beta-lactamase Assay, Ratio, Phase 3 (AID 2283596)
# Summary of the method: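 HCT116 p53-bla cells (4000/well) given compound in DMSO (217-fold dilution) after 5 h, incubated 16 h at 37C. CCF4-AM substrate 2 h at room temperature; 460/530 nm emission ratio, gain fitted against DMSO.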
# [15] = TOX21_p53_BLA_p4_viability: Viability Assessment in the Tox21 HCT-116 p53 Agonism Beta-lactamase Assay, Phase 4 (AID 2283597);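 further: hits lower the luminescence signal meaning cytotoxicity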
# Summary of the method: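 Luminescent ATP readout (CellTiter-Glo, 30 min, room temperature) in the same wells as the p53 bla ratio. HCT116 cells were treated for 16 h at 37C with DMSO-dissolved compounds.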
# [16] = target: Cellular tumor antigen p53 (Homo sapiens) (UniProt P04637); assay: TOX21_p53_BLA_p5_ratio: Tox21 HCT-116 p53 Agonism Beta-lactamase Assay, Ratio, Phase 5 (AID 2283599)
# Summary of the method: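 Beta-lactamase reporter ratio (blue 460 nm over green 530 nm, 405 nm excitation) after 2 h CCF4-AM loading, in HCT-116 cells exposed 16 h at 37 C to compounds pinned at 217-fold dilution. Increases relative to DMSO baseline scored.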
# [17] = TOX21_p53_BLA_p5_viability: Viability Assessment in the Tox21 HCT-116 p53 Agonism Beta-lactamase Assay, Phase 5 (AID 2283600)
# Summary of the method: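 Seeded cells (4000/well) settle 5 h before compound addition. Plates then incubate 16 h at 37C, receive FRET substrate for 2 h, and finally CellTiter-Glo, with luminescence measured after a 30 min room-temperature incubation.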
# [18] = target: Cellular tumor antigen p53 (Homo sapiens) (UniProt P04637); assay: TOX21_p53_BLA_p4_ratio: Tox21 HCT-116 p53 Agonism Beta-lactamase Assay, Ratio, Phase 4 (AID 2283601)
# Summary of the method: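 Signal is the blue/green (460nm/530nm) ratio of cleaved versus uncleaved CCF4-AM substrate, read after 2 h substrate loading. Cells were HCT116 carrying the p53-responsive beta-lactamase reporter, dosed 16 h at 37C, 5% CO2; CellTiter-Glo measured in parallel.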
# [19] = read-out: Tumor necrosis factor receptor 1 (TNFRSF1A), TNFRSF1A (gene 7132); assay: LTEA_HepaRG_TNFRSF1A: Life Technologies and Expression Analysis (LTEA) Assay for Tumor necrosis factor receptor 1 (TNFRSF1A) using HepaRG (AID 2283535; active means hit-call score of the fitted dose curve at least 0.9, where 1 is the maximum; inactive means score below 0.9); conditions: mRNA level, 48 h; actives raise or lower the signal
# Summary of the method: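 Assay uses 48 h chemical treatment of differentiated HepaRG monolayers, tested in duplicate at eight concentrations from 100 uM downward in 0.5% DMSO. mRNA is normalized to ACTB, GAPDH and POLR2A, with induction or suppression fitted relative to vehicle.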
smiles,measurement,setting,value
Nc1ccc(S(=O)(=O)c2ccc(N)cc2)cc1,outcome,[1],inactive
same,outcome,[2],inactive
same,outcome,[3],inactive
same,outcome,"TIMP1, TIMP1 (gene 7076)",inactive
same,outcome,[4],inactive
same,outcome,[5],inactive
same,outcome,[6],inactive
same,outcome,[7],inactive
same,outcome,[8],inactive
same,outcome,[9],inactive
same,outcome,[10],inactive
same,outcome,[11],inactive
same,outcome,[12],inactive
same,outcome,[13],inactive
same,outcome,[14],inactive
same,outcome,[15],inactive
same,outcome,[16],inactive
same,outcome,[17],inactive
same,outcome,[18],inactive
Cc1ccccc1Cl,outcome,[1],inactive
same,outcome,[2],inactive
same,outcome,[3],inactive
same,outcome,"TIMP1, TIMP1 (gene 7076)",inactive
same,outcome,[4],inactive
same,outcome,[5],inactive
same,outcome,[6],inactive
same,outcome,[7],inactive
same,outcome,[8],inactive
same,outcome,[9],inactive
same,outcome,[10],inactive
same,outcome,[11],inactive
same,outcome,[12],inactive
same,outcome,[13],inactive
same,outcome,[14],inactive
same,outcome,[16],inactive
same,outcome,[17],inactive
same,outcome,[18],inactive
CCNc1cccc(C)c1,outcome,[1],inactive
same,outcome,[2],inactive
same,outcome,[3],inactive
same,outcome,"TIMP1, TIMP1 (gene 7076)",inactive
same,outcome,[19],inactive
same,outcome,[4],inactive
same,outcome,[6],inactive
same,outcome,[7],inactive
same,outcome,[8],inactive
same,outcome,[9],inactive
same,outcome,[10],inactive
same,outcome,[11],inactive
same,outcome,[12],inactive
same,outcome,[13],inactive
same,outcome,[14],inactive
same,outcome,[15],inactive
same,outcome,[16],inactive
same,outcome,[17],inactive
same,outcome,[18],inactive
CC=Cc1ccc(O)c(OC)c1,outcome,[1],inactive
same,outcome,[2],inactive
same,outcome,[3],inactive
same,outcome,"TIMP1, TIMP1 (gene 7076)",inactive
same,outcome,[4],inactive
same,outcome,[5],inactive
same,outcome,[6],inactive
same,outcome,[7],inactive
same,outcome,[8],inactive
same,outcome,[9],inactive
same,outcome,[10],inactive
same,outcome,[11],inactive
same,outcome,[12],inactive
same,outcome,[14],inactive
same,outcome,[15],inactive
same,outcome,[16],inactive
same,outcome,[17],inactive
same,outcome,[18],inactive
C1CCC(SSC2CCCCC2)CC1,outcome,[1],inactive
same,outcome,[2],inactive
same,outcome,[3],inactive
same,outcome,"TIMP1, TIMP1 (gene 7076)",inactive
same,outcome,[19],inactive
same,outcome,[4],inactive
same,outcome,[6],inactive
same,outcome,[7],inactive
same,outcome,[8],inactive
same,outcome,[9],inactive
same,outcome,[10],inactive
same,outcome,[11],inactive
same,outcome,[12],inactive
same,outcome,[13],inactive
same,outcome,[14],inactive
same,outcome,[16],inactive
same,outcome,[17],inactive
same,outcome,[18],inactive
Cc1cccc(Nc2cc(Cl)nc(SCC(=O)O)n2)c1C,outcome,[1],inactive
same,outcome,[2],inactive
same,outcome,[3],inactive
same,outcome,"TIMP1, TIMP1 (gene 7076)",inactive
same,outcome,[19],inactive
same,outcome,[4],inactive
same,AC50,[6],50 µM (active)
same,outcome,[7],inactive
same,outcome,[8],inactive
same,outcome,[9],inactive
same,outcome,[12],inactive
same,outcome,[14],inactive
same,outcome,[15],inactive
same,outcome,[16],inactive
same,outcome,[18],inactive
CN1CCCC1=O,outcome,[1],inactive
same,outcome,[2],inactive
same,outcome,[3],inactive
same,outcome,"TIMP1, TIMP1 (gene 7076)",inactive
same,outcome,[4],inactive
same,outcome,[5],inactive
same,outcome,[6],inactive
same,outcome,[7],inactive
same,outcome,[8],inactive
same,outcome,[9],inactive
same,outcome,[10],inactive
same,outcome,[12],inactive
same,outcome,[13],inactive
same,outcome,[14],inactive
same,outcome,[15],inactive
same,outcome,[16],inactive
same,outcome,[17],inactive
same,outcome,[18],inactive

# Source: PubChem BioAssay (EPA / NIEHS)
